Source: PubChem BioAssay (EPA / NIEHS)
Inconclusive results are not listed. Activity calls are given as the source filed them. The calls were made as follows, unless noted: active = hit-call score of the fitted dose curve at least 0.9, where 1 is the maximum; inactive = score below 0.9.

Assays:
[1] = CCTE_Shafer_MEA_acute_firing_rate_mean: CCTE's Neural Acute Assay for Mean Firing Rate, Shafer Lab (AID 2284009);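 also: analyzed for loss of signal so actives lower firing rate relative to DMSO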
Outline: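 Spontaneous spiking of primary rat cortical networks, DIV 13/15, 37 C. Compound 0.03-40 uM, n ≥3 wells; 40 min baseline vs 40 min treated. Endpoint fitted in loss-of-signal direction against DMSO.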

[2] = CCTE_Shafer_MEA_acute_burst_number: CCTE's Neural Acute Assay for Single-Electrode Bursts, Shafer Lab (AID 2284013)
Outline: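 Burst totals were derived with adaptive spike detection (8x rms threshold) on filtered signals from rat cortical cultures; change relative to pre-treatment baseline after 40-min compound exposure (0.03-40 uM) was fitted in the negative direction against DMSO.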

[3] = CCTE_Shafer_MEA_acute_burst_duration_mean: CCTE's Neural Acute Assay for Mean Burst Duration, Shafer Lab (AID 2284014);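 also: hits are decreases in mean burst duration relative to DMSO controls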
Outline: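 Acute exposure of mature rat cortical networks (DIV 13 or 15) grown on microelectrode arrays to 0.03-40 uM compound. Mean burst duration compared with the 40-min pre-dose baseline over a 40-min post-dose recording at 37 C.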

[4] = CCTE_Shafer_MEA_acute_per_burst_spike_number_mean: CCTE's Neural Acute Assay for Average Number of Spikes Per Burst, Shafer Lab (AID 2284015);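 also: hits are decreases in mean spikes per burst versus baseline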
Outline: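 Read-out: percent change in mean spikes per burst, each well's post-exposure 40-min recording versus its own 40-min baseline. Rat cortical cultures, DIV 13 or 15, compounds 0.03-40 uM; DMSO is negative control, loss-of-signal fitting.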

[5] = CCTE_Shafer_MEA_acute_interburst_interval_mean: CCTE's Neural Acute Assay for Mean Interburst Interval, Shafer Lab (AID 2284016);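 also: percent change of mean interburst interval versus each well's own pre-dose baseline; curves fitted for decrease in interburst interval relative to DMSO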
Outline: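 Rat cortical cultures, DIV 13/15; 20 min equilibration, 40 min baseline, compound 0.03-40 uM, 40 min re-recording, 37 C. Spikes detected at 8x rms noise (300-5000 Hz band-pass). Endpoint: % change in interburst interval, fitted in loss direction vs DMSO.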

[6] = CCTE_Shafer_MEA_acute_burst_percentage_mean: CCTE's Neural Acute Assay for Percentage of Spikes in a Burst, Shafer Lab (AID 2284017);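 as to AC50: curve fitted for loss of signal so potency reflects decreased burst percentage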
Outline: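 Rat cortical cultures, DIV 13/15, 37 C. Spikes detected at 8x rms noise (300-5000 Hz band-pass). Burst spikes/total spikes averaged across electrodes per well; % change post- vs pre-treatment (40 min each), loss-of-signal fit vs DMSO.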

[7] = CCTE_Shafer_MEA_acute_burst_percentage_std: CCTE's Neural Acute Assay for Standard Deviation of Burst Percentage, Shafer Lab (AID 2284018);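 also: fitted in the negative direction so actives lower burst percentage SD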
Outline: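 Primary rat cortical neurons on 16-electrode MEA wells were recorded 40 min at baseline (DIV 13 or 15), then 40 min after compound (0.03-40 uM), at 37 C. Well value is SD across electrodes of spikes-in-bursts/total spikes; endpoint is percent change, DMSO-referenced.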

[8] = CCTE_Shafer_MEA_acute_per_network_burst_spike_number_std: CCTE's Neural Acute Assay for Standard Deviation of Number of Spikes in a Network Burst, Shafer Lab (AID 2284020);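 also: fitted for decrease in spike-number SD versus DMSO so actives lower it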
Outline: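 Acute MEA exposure, rat cortical neurons, 0.03-40 uM. Per-well % change versus own baseline; DMSO as negative control.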

[9] = CCTE_Shafer_MEA_acute_network_burst_percentage: CCTE's Neural Acute Assay for Percentage of Network Bursts, Shafer Lab (AID 2284022);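 also: curves fitted for loss so actives lower network burst percentage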
Outline: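 On DIV 13 or 15, at least three wells of rat cortical neurons per compound are dosed at 0.03-40 uM. Spontaneous firing is detected at 8x rms noise for 40 min before and after dosing at 37 C. The percent change in network-burst spike share is reported.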

[10] = CCTE_Shafer_MEA_acute_cross_correlation_area: CCTE's Neural Acute Assay for Area of Cross Correlation, Shafer Lab (AID 2284024);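 also: area under pooled inter-electrode spike cross-correlation near zero lag as percent change from own baseline; curves fitted for loss of cross-correlation area so actives lower synchrony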
Outline: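 Extracellular recordings from cultured rat cortical neurons measure network synchrony as cross-correlation area; each well's post-compound value (0.03-40 uM, 40 min) is compared with its own 40 min baseline to give percent change.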

[11] = CCTE_Shafer_MEA_acute_cross_correlation_HWHM: CCTE's Neural Acute Assay for Cross Correlation at Half Width at Half Maximum, Shafer Lab (AID 2284026);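 also: percent change per well from pre-dose baseline in spike cross-correlogram half width; hits are a decrease in cross-correlogram half width relative to DMSO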
Outline: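 Percent change in cross-correlogram half width at half maximum, narrower meaning more synchrony, was derived per well from paired 40-min recordings before and during exposure to 0.03-40 uM compound in rat cortical cultures at 37 C.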

[12] = CCTE_Shafer_MEA_acute_synchrony_index: CCTE's Neural Acute Assay for Synchrony, Shafer Lab (AID 2284027);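 also: network synchrony index of spontaneous spiking in primary rat cortical neurons on MEAs; fitted for loss of signal so actives lower synchrony relative to DMSO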
Outline: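 Rat cortical cultures, DIV 13/15; spikes detected at 8x rms noise, 300-5000 Hz band-pass. Compound 0.03-40 uM, ≥3 wells; 40-min pre- and post-exposure recordings, 37 C. Readout: % change in synchrony index; loss-of-signal fit vs DMSO.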

[13] = target: Ratio of Nucleoli Translocation and Cytoplasm, AR (gene 367) (UniProt P10275); assay: UPITT_HCI_U2OS_AR_TIF2_Nucleoli_Cytoplasm_Ratio_Antagonist: University of Pittsburgh U2OS Androgen Receptor-Transcriptional Intermediary Factor 2 (AR-TIF2) Antagonism High Content Imaging Assay for Ratio of Nucleoli Translocation and Cytoplasm (AID 2283999; active = hit-call score of the fitted dose curve at least 0.9, where 1 is the maximum;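 also: antagonists lower the DHT-driven ratio of nucleolar to cytoplasmic red signal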)
Ratio of Nucleoli Translocation and Cytoplasm, AR (gene 367), sequence (P10275 whole entry, looked up): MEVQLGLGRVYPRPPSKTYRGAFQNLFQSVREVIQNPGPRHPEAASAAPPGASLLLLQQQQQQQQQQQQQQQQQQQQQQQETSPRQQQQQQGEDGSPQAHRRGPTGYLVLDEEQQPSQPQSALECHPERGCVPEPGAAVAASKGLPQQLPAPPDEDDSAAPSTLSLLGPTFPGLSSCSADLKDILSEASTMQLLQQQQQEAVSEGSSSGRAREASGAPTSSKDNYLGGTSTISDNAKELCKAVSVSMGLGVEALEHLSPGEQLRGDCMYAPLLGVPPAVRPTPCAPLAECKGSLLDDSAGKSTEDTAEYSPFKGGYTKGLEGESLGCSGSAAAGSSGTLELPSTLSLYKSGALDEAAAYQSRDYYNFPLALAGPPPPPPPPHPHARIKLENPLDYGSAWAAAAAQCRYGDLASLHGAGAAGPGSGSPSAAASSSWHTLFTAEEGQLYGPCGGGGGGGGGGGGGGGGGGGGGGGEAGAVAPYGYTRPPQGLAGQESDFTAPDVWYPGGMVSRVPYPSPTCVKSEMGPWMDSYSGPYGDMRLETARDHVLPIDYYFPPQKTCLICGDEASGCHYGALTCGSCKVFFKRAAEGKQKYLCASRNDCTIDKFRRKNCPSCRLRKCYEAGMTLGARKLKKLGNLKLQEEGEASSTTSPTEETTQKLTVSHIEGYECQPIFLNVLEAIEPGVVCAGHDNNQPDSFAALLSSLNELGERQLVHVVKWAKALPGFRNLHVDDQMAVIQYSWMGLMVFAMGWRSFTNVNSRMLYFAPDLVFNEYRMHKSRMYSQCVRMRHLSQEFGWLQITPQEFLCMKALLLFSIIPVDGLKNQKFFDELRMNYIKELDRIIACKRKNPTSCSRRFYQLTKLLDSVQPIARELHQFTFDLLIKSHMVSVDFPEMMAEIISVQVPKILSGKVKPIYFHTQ
Outline: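 Read-out is the ratio of nucleolar to cytoplasmic AR-RFP fluorescence, imaged by high-content microscopy in U2OS cells coexpressing TIF2-GFP. Single-point 20 uM screen, triplicate confirmation, then 0.195–50 uM dose response; activity referenced to DHT baseline.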

[14] = target: Ratio of Nucleoli Translocation and Cytoplasm, AR (gene 367) (UniProt P10275); assay: UPITT_HCI_U2OS_AR_TIF2_Nucleoli_Cytoplasm_Ratio_Agonist: University of Pittsburgh U2OS Androgen Receptor-Transcriptional Intermediary Factor 2 (AR-TIF2) Agonism High Content Imaging Assay for Ratio of Nucleoli Translocation and Cytoplasm (AID 2284000; active = hit-call score of the fitted dose curve at least 0.9, where 1 is the maximum;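 also: hits raise the red nucleolar to cytoplasm ratio above vehicle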)
Outline: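 Primary screen at 20 uM final (0.2% DMSO), then triplicate confirmation and dose-response from 0.195 to 50 uM final (0.5% DMSO). Cells: U2OS with AR-RFP and TIF2-GFP. Endpoint is the nucleoli/cytoplasm red-fluorescence ratio, gain-of-signal vs DMSO.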

[15] = CCTE_Harrill_HTTr_Viability_MCF7: CCTE's 6-hour Cell Viability Assessment for the High-Throughput Transcriptomics (HTTr) Platform, in MCF-7 cells cultured in DMEM + 10% fetal bovine serum, Harrill Lab (AID 2284010)
Outline: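 PI exclusion, high-content imaging; 8-pt dilution series, 6 h exposure; bidirectional fit vs DMSO (neg. ctrl/baseline); gain of signal = loss of membrane integrity.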

[16] = CCTE_Harrill_HTTr_Apoptosis_MCF7: CCTE's 6-hour Apoptosis Assessment for the High-Throughput Transcriptomics (HTTr) Platform, in MCF-7 cells cultured in DMEM + 10% fetal bovine serum, Harrill Lab (AID 2284011)
Outline: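 Apoptosis in MCF-7 cells grown in DMEM with 10% fetal bovine serum was scored after a six hour exposure by high content imaging of caspase-3/7 activation (CellEvent Caspase 3/7 Green), with DMSO serving as negative control and baseline.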

[17] = CCTE_Harrill_HTTr_CellCount_MCF7: CCTE's Cell Proliferation Assessment for the High-Throughput Transcriptomics (HTTr) Platform, Harrill Lab (AID 2284012; active = hit-call score of the fitted dose curve at least 0.9, where 1 is the maximum;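 also: count of Hoechst-stained nuclei per well by high-content imaging in MCF-7 cells; cells exposed to compound for six hours; intended direction is loss of nuclei count meaning fewer cells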)
Outline: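 Readout: Hoechst nuclear count by high-content imaging. MCF-7, 8-point dilution series, 6 h exposure. Bidirectional fit vs DMSO baseline.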

Measured: AC50

CCCCCCCCCCCC(=O)N(C)CC(=O)O
inactive: [1] | [2] | [3] | [10]
active: [4] 2.9 µM | [5] 22.8 µM | [6] 20.2 µM | [7] 0.0576 µM | [8] 14.6 µM | [9] 23.1 µM | [11] 21.6 µM | [12] 21.9 µM

CCCCCC[C@@H](O)C/C=C\CCCCCCCC(=O)OCC(O)CO (stereo not given in full)
inactive: [13] | [14]

Cc1ccc(C)c(OCCCC(C)(C)C(=O)O)c1
inactive: [13] | [14] | [15] | [16] | [17]

Oc1ccccc1Cc1ccccc1O
inactive: [15] | [16] | [8]
active: [1] 0.207 µM | [2] 0.159 µM | [3] 7.82 µM | [4] 8.01 µM | [5] 0.1 µM | [6] 6.16 µM | [7] 8.53 µM | [9] 1.96 µM | [10] 0.156 µM | [11] 5.2 µM | [12] 8.49 µM

Oc1ccc(-c2ccccc2)c(Cl)c1
inactive: [13] | [14] | [15] | [16] | [17]

CC(C)C(=O)OCCc1ccccc1
not listed: [13] | [14] | [15] | [16] | [17]
inactive: all other assays above
